Assays:
Assay in all cases: DAPPL (digital affinity profiling via proximity ligation, sequencing); 10 mM Tris-HCl pH 7.5, 50 mM NaCl, 1 mM DTT, 4% glycerol, room temperature, 30 min; GST-TFs on glutathione beads, 16-mer random dsDNA library, 0.1% formaldehyde crosslink after washing; high values mean tight binding
Conditions in all cases: protein: recombinant; tags: N-terminal GST; dsDNA, one strand shown
ERF = molecular target: T1, ERF (Homo sapiens, UniProt P50548 1-548)
T1 sequence: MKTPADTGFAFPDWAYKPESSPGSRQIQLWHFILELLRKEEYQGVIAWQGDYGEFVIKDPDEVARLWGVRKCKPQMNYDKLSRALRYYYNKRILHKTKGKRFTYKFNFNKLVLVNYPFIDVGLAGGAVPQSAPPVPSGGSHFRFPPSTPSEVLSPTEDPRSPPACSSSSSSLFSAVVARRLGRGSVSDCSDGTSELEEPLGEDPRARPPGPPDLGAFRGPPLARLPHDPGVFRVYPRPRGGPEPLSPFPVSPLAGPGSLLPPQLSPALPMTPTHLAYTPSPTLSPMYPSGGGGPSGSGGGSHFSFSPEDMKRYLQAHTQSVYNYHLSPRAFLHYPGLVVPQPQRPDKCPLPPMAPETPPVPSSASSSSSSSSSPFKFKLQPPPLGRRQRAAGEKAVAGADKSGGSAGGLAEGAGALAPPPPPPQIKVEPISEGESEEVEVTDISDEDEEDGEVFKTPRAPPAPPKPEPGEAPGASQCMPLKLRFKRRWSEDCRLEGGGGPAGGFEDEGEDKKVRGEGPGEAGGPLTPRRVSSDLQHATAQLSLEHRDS
In short: (§1)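 The binding signal reported is, for every hexamer, its read frequency for a factor over its read frequency for the tag-only sample. Reads came from pools of yeast-expressed, GST-fused human transcription factors on glutathione beads, barcoded with DNA and mixed with that sample, which were incubated with 200 nmole of a random double-stranded 16-mer DNA library in Tris/NaCl/DTT/glycerol buffer at room temperature for 30 min. After washing, the pools were crosslinked with 0.1% formaldehyde, proximity-ligated with BsaI/T4 ligase for 1 h at 37 °C, PCR-amplified and sequenced on an Illumina NextSeq500.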

ETV3L = molecular target: T2, ETV3L (Homo sapiens, UniProt Q6ZN32 1-361)
T2 sequence: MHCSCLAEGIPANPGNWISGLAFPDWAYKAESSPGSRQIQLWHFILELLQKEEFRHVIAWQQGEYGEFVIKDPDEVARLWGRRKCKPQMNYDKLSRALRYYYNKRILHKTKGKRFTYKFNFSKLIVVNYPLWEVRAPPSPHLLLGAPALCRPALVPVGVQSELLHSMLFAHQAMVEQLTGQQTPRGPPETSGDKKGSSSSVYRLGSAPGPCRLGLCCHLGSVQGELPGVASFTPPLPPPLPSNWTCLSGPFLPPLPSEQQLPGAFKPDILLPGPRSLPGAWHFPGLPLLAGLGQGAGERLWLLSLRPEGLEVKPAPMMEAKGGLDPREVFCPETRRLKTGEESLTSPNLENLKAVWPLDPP
In short: as §1

ETS2 = molecular target: T3, ETS2 (Homo sapiens, UniProt P15036 1-469)
T3 sequence: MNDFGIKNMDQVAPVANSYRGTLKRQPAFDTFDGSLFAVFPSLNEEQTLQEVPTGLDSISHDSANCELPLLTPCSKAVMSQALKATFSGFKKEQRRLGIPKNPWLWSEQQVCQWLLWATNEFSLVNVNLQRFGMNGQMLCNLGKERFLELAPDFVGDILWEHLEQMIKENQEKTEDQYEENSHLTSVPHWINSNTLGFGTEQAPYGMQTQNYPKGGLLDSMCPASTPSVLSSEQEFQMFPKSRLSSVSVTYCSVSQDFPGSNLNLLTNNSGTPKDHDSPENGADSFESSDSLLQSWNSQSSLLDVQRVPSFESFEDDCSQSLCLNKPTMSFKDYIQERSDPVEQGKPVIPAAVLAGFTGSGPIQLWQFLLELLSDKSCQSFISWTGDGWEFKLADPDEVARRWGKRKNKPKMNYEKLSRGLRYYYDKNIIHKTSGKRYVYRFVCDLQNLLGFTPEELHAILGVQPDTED
In short: as §1

SPDEF = molecular target: T4, SPDEF (Homo sapiens, UniProt O95238 1-335)
T4 sequence: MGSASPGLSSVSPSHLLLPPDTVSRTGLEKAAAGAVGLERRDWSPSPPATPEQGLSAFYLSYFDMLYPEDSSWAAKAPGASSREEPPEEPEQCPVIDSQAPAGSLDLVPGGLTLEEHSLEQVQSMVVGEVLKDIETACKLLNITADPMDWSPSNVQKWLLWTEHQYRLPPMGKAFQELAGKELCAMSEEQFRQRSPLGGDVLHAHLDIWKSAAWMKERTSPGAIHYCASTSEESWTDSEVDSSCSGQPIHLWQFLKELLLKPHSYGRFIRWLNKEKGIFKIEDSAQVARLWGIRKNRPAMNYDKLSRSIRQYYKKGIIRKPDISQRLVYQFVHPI
In short: as §1

ETV7 = molecular target: T5, ETV7 (Homo sapiens, UniProt Q9Y603 1-341)
T5 sequence: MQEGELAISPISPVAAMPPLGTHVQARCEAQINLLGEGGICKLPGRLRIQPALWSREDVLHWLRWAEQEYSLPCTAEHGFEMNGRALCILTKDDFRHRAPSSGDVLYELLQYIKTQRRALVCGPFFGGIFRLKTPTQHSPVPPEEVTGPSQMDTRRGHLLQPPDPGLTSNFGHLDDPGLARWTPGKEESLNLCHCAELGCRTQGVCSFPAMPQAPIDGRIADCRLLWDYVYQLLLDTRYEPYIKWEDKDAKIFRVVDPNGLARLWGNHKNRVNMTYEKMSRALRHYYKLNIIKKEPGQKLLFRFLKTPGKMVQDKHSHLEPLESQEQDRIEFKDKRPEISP
In short: as §1

ELF5 = molecular target: T6, ELF5 (Homo sapiens, UniProt Q9UKW6-2 1-255)
T6 sequence: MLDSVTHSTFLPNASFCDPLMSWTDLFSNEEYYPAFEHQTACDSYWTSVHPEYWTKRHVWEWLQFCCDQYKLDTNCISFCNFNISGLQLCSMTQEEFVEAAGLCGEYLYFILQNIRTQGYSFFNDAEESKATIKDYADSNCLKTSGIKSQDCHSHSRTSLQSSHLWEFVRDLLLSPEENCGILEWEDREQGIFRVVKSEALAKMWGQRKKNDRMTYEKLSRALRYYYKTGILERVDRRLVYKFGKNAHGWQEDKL
In short: as §1

ETV3 = molecular target: T7, ETV3 (Homo sapiens, UniProt P41162-2 1-143)
T7 sequence: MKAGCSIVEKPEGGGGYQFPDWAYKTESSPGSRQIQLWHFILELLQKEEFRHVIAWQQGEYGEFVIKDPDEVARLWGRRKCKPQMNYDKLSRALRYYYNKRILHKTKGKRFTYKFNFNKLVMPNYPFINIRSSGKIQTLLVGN
In short: as §1

ETV6 = ETV6 (Homo sapiens, UniProt P41212 1-452)
In short: as §1

Sequence of ETV6 (P41212 whole entry): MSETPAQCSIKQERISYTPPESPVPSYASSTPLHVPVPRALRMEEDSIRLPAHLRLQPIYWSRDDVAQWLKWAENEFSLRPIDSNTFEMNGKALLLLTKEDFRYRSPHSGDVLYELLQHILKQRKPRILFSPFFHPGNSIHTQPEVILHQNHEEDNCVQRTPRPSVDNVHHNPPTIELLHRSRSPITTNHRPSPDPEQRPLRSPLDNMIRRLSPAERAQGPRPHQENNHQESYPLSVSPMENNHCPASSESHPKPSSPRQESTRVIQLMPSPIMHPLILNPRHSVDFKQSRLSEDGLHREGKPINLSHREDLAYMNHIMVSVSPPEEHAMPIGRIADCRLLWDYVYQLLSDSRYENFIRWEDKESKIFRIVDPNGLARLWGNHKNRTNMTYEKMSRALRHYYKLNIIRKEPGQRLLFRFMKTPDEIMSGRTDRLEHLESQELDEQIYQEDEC

Sequence | binding signal (ERF) | binding signal (ETV3L) | binding signal (ETS2) | binding signal (SPDEF) | binding signal (ETV7) | binding signal (ELF5) | binding signal (ETV3) | binding signal (ETV6)
CGTCAC | 1.15 fold enrichment (6-mer frequency, TF over GST control) | 1.15 fold enrichment (6-mer frequency, TF over GST control) | 1.27 fold enrichment (6-mer frequency, TF over GST control) | 1.21 fold enrichment (6-mer frequency, TF over GST control) | 1.13 fold enrichment (6-mer frequency, TF over GST control) | 1.16 fold enrichment (6-mer frequency, TF over GST control) | 1.11 fold enrichment (6-mer frequency, TF over GST control) | 1.24 fold enrichment (6-mer frequency, TF over GST control)
CACCCC | 1.36 fold enrichment (6-mer frequency, TF over GST control) | 1.34 fold enrichment (6-mer frequency, TF over GST control) | 1.22 fold enrichment (6-mer frequency, TF over GST control) | 1.24 fold enrichment (6-mer frequency, TF over GST control) | 1.11 fold enrichment (6-mer frequency, TF over GST control) | 1.16 fold enrichment (6-mer frequency, TF over GST control) | 1.27 fold enrichment (6-mer frequency, TF over GST control) | 1.14 fold enrichment (6-mer frequency, TF over GST control)
ACCATC | 1.14 fold enrichment (6-mer frequency, TF over GST control) | 1.13 fold enrichment (6-mer frequency, TF over GST control) | 1.12 fold enrichment (6-mer frequency, TF over GST control) | 1.09 fold enrichment (6-mer frequency, TF over GST control) | 1.16 fold enrichment (6-mer frequency, TF over GST control) | 1.06 fold enrichment (6-mer frequency, TF over GST control) | 1.03 fold enrichment (6-mer frequency, TF over GST control) | 1.06 fold enrichment (6-mer frequency, TF over GST control)
ACTGGC | 1.18 fold enrichment (6-mer frequency, TF over GST control) | 1.18 fold enrichment (6-mer frequency, TF over GST control) | 1.11 fold enrichment (6-mer frequency, TF over GST control) | 1.04 fold enrichment (6-mer frequency, TF over GST control) | 1.21 fold enrichment (6-mer frequency, TF over GST control) | 1.04 fold enrichment (6-mer frequency, TF over GST control) | 1.07 fold enrichment (6-mer frequency, TF over GST control) | 1.15 fold enrichment (6-mer frequency, TF over GST control)
AGTTTC | 1.22 fold enrichment (6-mer frequency, TF over GST control) | 1.33 fold enrichment (6-mer frequency, TF over GST control) | 1.3 fold enrichment (6-mer frequency, TF over GST control) | 1.19 fold enrichment (6-mer frequency, TF over GST control) | 1.29 fold enrichment (6-mer frequency, TF over GST control) | 1.65 fold enrichment (6-mer frequency, TF over GST control) | 1.36 fold enrichment (6-mer frequency, TF over GST control) | 1.29 fold enrichment (6-mer frequency, TF over GST control)
GTGACC | 1.24 fold enrichment (6-mer frequency, TF over GST control) | 1.26 fold enrichment (6-mer frequency, TF over GST control) | 1.25 fold enrichment (6-mer frequency, TF over GST control) | 1.32 fold enrichment (6-mer frequency, TF over GST control) | 1.3 fold enrichment (6-mer frequency, TF over GST control) | 1.25 fold enrichment (6-mer frequency, TF over GST control) | 1.38 fold enrichment (6-mer frequency, TF over GST control) | 1.1 fold enrichment (6-mer frequency, TF over GST control)
TTGTAC | 1.31 fold enrichment (6-mer frequency, TF over GST control) | 1.41 fold enrichment (6-mer frequency, TF over GST control) | 1.34 fold enrichment (6-mer frequency, TF over GST control) | 1.54 fold enrichment (6-mer frequency, TF over GST control) | 1.33 fold enrichment (6-mer frequency, TF over GST control) | 1.23 fold enrichment (6-mer frequency, TF over GST control) | 1.44 fold enrichment (6-mer frequency, TF over GST control) | 1.48 fold enrichment (6-mer frequency, TF over GST control)
ATGTAT | 1.47 fold enrichment (6-mer frequency, TF over GST control) | 1.48 fold enrichment (6-mer frequency, TF over GST control) | 1.34 fold enrichment (6-mer frequency, TF over GST control) | 1.65 fold enrichment (6-mer frequency, TF over GST control) | 1.47 fold enrichment (6-mer frequency, TF over GST control) | 1.31 fold enrichment (6-mer frequency, TF over GST control) | 1.42 fold enrichment (6-mer frequency, TF over GST control) | 1.32 fold enrichment (6-mer frequency, TF over GST control)
GAAATG | 1.5 fold enrichment (6-mer frequency, TF over GST control) | 1.59 fold enrichment (6-mer frequency, TF over GST control) | 1.63 fold enrichment (6-mer frequency, TF over GST control) | 1.45 fold enrichment (6-mer frequency, TF over GST control) | 1.6 fold enrichment (6-mer frequency, TF over GST control) | 1.87 fold enrichment (6-mer frequency, TF over GST control) | 1.68 fold enrichment (6-mer frequency, TF over GST control) | 1.75 fold enrichment (6-mer frequency, TF over GST control)
